Compound activity deposited in PubChem BioAssay by National Center for Advancing Translational Sciences (NCATS).
Giardia killer: Small Molecules that selectively kill Giardia lamblia: qHTS. Giardia lamblia trophozoite viability. activity change, % at 7.66 µM, hits read low. 340,000 tested, 0.15% active. AID 540267, 2011; in the data active = activity change below about -80%; inconclusive = between about -30% and that limit;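 also: parasites exposed to compound for two days anaerobically before the ATP read; % is scaled to controls: 0 for no effect and ±100 for the full control effect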
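Anaerobic 48 hrs incubation at 37 deg C of 100 trophozoites/well with test compounds; ATPLite 1-Step luminescence, 15-30 min RT, reports cellular ATP as viability.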
TGFb SMAD3 inh: qHTS for Inhibitors of TGF-b. HepG2 CAGA-GFP TGF-b/SMAD3 reporter, GFP fluorescence, 18 h; TGF-beta stimulated, 500 pg/mL final. Potency, µM (highest dose often 46.1 µM), for inactives: at the highest dose activity, negative = inhibition, actives largely listed as inhibitors. 410,000 tested, 1.2% active; also: potency is read from the fitted curve at half-maximal effect; % is scaled to controls: 0 for no effect and ±100 for the full control effect; nearly all actives have a fitted effect of over 65% in size
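HEPG2 CAGA-GFP reporter cells (1000/well, DMEM with 1% FBS) received compounds, then recombinant TGF-beta at 500 pg/mL final for 18 hours at 37 degrees C. Per-cell GFP summed per well was normalised to unstimulated and stimulated DMSO controls before curve fitting.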
HT1080-NT tox: qHTS for induction of synthetic lethality in tumor cells producing 2HG: qHTS for the HT-1080-NT fibrosarcoma cell line; HT-1080-NT fibrosarcoma viability, CellTiter-Glo ATP luminescence, 48 h; Potency, µM (highest dose often 46.1 µM), for inactives: at the highest dose activity, negative = less viability, actives largely listed as cytotoxic; 360,000 tested, 1.6% active;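 also: NT is the 2HG producing partner of a matched IDH1 knockdown line; potency is read from the fitted curve at half-maximal effect; 0% = DMSO-treated cells and -100% = media-only wells without cells; nearly all actives have a fitted effect of over 55% in size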
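HT-1080-NT fibrosarcoma cells (2HG-overproducing), 750 cells/well in RPMI with 5% FBS, dosed after 2 h and incubated 48 h at 37C. CellTiter-Glo luminescence normalized to DMSO and no-cell wells; concentration-response curves fitted and classed.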
IL1B secr inh: qHTS for Inhibitors of Inflammasome Signaling: IL-1-beta AlphaLISA Primary Screen; THP-1 LPS/ATP IL-1B secretion, AlphaLISA, 16 h; active compounds read low; activity change, % at 57.5 µM; 360,000 tested, 4.7% active; in the data active = activity change below about -50%; inconclusive = mostly about -30% to -49%; also: % is scaled to controls: 0 for no effect and ±100 for the full control effect
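THP-1 cells pretreated 1 hr with compounds (up to 57.5 uM final), then stimulated with LPS (250 ng/mL final) plus ATP (1.25 mM final); secreted IL-1B measured by AlphaLISA after 16 hr, decreased signal indicating inhibition.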
HepG2 viability: qHTS for Inhibitors of TGF-b: Cytotox Counterscreen; HepG2 CAGA-GFP viability, ATP luminescence, 18 h; Potency, µM (series often up to 46.1 µM), without a hit: top-dose activity change, negative = cytotoxicity, usual class: cytotoxic; 410,000 tested, 0.76% active; AID 588856, 2011; also: potency is read from the fitted curve at half-maximal effect
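CellTiter-Glo luminescence gave cytotoxicity after 18 hours at 37 degrees C. The cells were HepG2 CAGA-GFP in 1% FBS DMEM, stimulated with 500 pg/mL TGF-beta after compound addition. %Activity was normalised to no-cell wells (complete cell-killing) and DMSO (no toxicity), and curves were fitted and classified.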
HT1080 IDH1KD tx: qHTS for induction of synthetic lethality in tumor cells producing 2HG: qHTS for the HT-1080-IDH1KD cell line; 360,000 tested, 2% active; AID 686971, 2013; HT-1080 IDH1 knockdown viability, ATP luminescence, 48 h; Potency, µM (doses to about 46.1 µM), without a hit: at the top dose activity, negative = toxicity, most hits filed as cytotoxic;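 also: potency is read from the fitted curve at half-maximal effect; 0% = DMSO wells and -100% = cell-free medium wells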
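After a 2 h attachment period, IDH1KD HT-1080 cells took pin-transferred compound for 48 h at 37 °C; ATP-based luminescence after 10 min room-temperature reagent incubation reported viability.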
* marks the source's active call; other numbers are inactive results; ? = inconclusive; · = no result given. In the library only some 6.5% were active in any assay of this set; here they are far more common. Unless noted, calls follow the shape of the dose curve; as a rule, active = well fitted curve in the direction sought with a large enough effect; inconclusive = small, poorly fitted or top-dose-only effect, or another doubt; inactive = no such curve, though single readings can be large; an effect the other way counts as inactive or inconclusive.

SMILES | Giardia killer | TGFb SMAD3 inh | HT1080-NT tox | IL1B secr inh | HepG2 viability | HT1080 IDH1KD tx
COC(=O)c1ccc(-c2ccc(/C=N/N3C(=O)C4C5C=CC(C6CC56)C4C3=O)o2)cc1 (configuration not stated) | -3.7 | 1.9% | -2.8% | -56.6* | -7.3% | -3.1%
Cc1cc(C)n(CCc2nc(-c3ccc(C(C)(C)C)cc3)cs2)n1 | 11.4 | ? | -5.5% | -50.7* | -32.7% | -9.8%
CCN(CC)CCOc1ccc(Br)cc1 | -26.2 | 2.5% | 7.1% | -19.2 | -3.2% | 3.5%
N#CC1=C(Nc2ccccc2Cl)SC(c2ccncc2)NC1=O (configuration not stated) | · | -14.3% | 16.3% | -11.8 | 3.5% | 23.9%
COc1ccc(OC)c(S(=O)(=O)N2CCN3CCCC3C2)c1 (configuration not stated) | -5.2 | -3.8% | 1.1% | -5.5 | -9.3% | 2.0%
N#CC1=C(N)N(c2ccccc2)C2=C(C(=O)CCC2)C1c1ccsc1 (configuration not stated) | 0.9 | -2.1% | 11.2µM* | -20.9 | -27.6% | ?
Cc1ccc(NC(=S)NNC(=S)Nc2cccc(C(F)(F)F)c2)cc1 | 1.1 | -9.5% | -13.8% | -5.8 | -23.8% | ?
CC(=O)Nc1ccc(-c2ccnc3c2CC(C)(C(=O)Nc2ccc(Cl)cc2)O3)cc1 (configuration not stated) | · | -6.6% | ? | -53.1* | -9.8% | ?
CSc1nnc(-c2ccccc2)o1 | -4.2 | 0.9% | 2.6% | -18.4 | 2.2% | 20.7%
COC(=O)c1ccc(OCC2c3cc(OC)c(OC)cc3CCN2C(=O)c2ccco2)cc1 (configuration not stated) | -0.5 | 0.3% | -28.8% | -52.6* | -20.5% | ?
COc1ccccc1OCC(=O)Nc1cc(S(=O)(=O)N2CCOCC2)ccc1N1CCCCC1 | -14.3 | -26.6% | 20.4% | -54.6* | -0.8% | 3.3%
Brc1ccc(N/N=C(/N=Nc2nn[nH]n2)c2ccccc2)cc1 | 8.3 | ? | ? | 105.7 | 3.6% | 2.91µM*
CCC(CC)C(=O)N(C)c1c(C)nc2c(OCc3ccc(C#N)cc3)cccn12 | · | -7.5% | 9.1% | -70.5* | 1.2% | 0.3%
CCOC(=O)c1ccc(S(=O)(=O)NCC(c2ccc(N(C)C)cc2)c2c[nH]c3ccccc23)cc1 (configuration not stated) | 10.4 | ? | ? | 3.4 | -15.5% | ?
COc1cc(/C=C2/SC(=Nc3ccc(O)cc3)NC2=O)ccc1O | 0.7 | -13.3% | 0.651µM* | ? | -14.1% | 1.16µM*
Cc1ccccc1COc1cccn2c(N(C)C(=O)CCC3CCCC3)c(C)nc12 | · | ? | ? | -56.7* | -36.4% | ?
CC12COC3(P(=O)(c4ccccc4)c4ccccc4)CC1CCC23CP(=O)(c1ccccc1)c1ccccc1 (configuration not stated) | 8.6 | -9.2% | -19.0% | -52.3* | -8.2% | ?
COCCNC(=O)c1oc2ccc3c(c2c1C)C(O)CC(C)(C)O3 (configuration not stated) | 3.0 | 6.8% | 13.8% | 10.8 | 7.3% | 20.0%
O=C(COC(=O)COc1ccccc1)Nc1ncc([N+](=O)[O-])s1 | -25.6 | -5.0% | 4.4% | -0.4 | 2.7% | -3.2%
CNC(C)C#Cc1ccc2sc3cccc(OC)c3c(=O)c2c1 (configuration not stated) | -29.5 | ? | -2.1% | -80.5* | -8.4% | 4.8%
Cc1ccc(N=Cc2cccc(O)c2O)c(C)c1 | -14.4 | ? | · | · | -61.1% | ·
Cc1ccccc1-n1c(N)c(C(=O)Nc2ccc(F)cc2)sc1=S | 0.0 | -8.8% | -11.9% | -8.5 | -5.7% | -11.9%
CCn1c(=O)c2cc(C(=O)NCC(OC)OC)sc2c2ccccc21 | -4.1 | 0.0% | 13.7% | -55.8* | -3.0% | -0.2%
COc1cc2c(cc1OC)C(C)N(C(=O)Nc1cc(C)cc(C)c1)CC2 (configuration not stated) | -15.6 | -22.4% | 6.51µM* | 35.4 | -16.8% | 7.31µM*
O=C(NNC(=O)C1CCCN(S(=O)(=O)c2cccc(F)c2)C1)C1CC1 (configuration not stated) | ? | 1.9% | -3.1% | -9.9 | 1.5% | -25.0%
